Results filed as inconclusive are left out. A number with no mark means an inactive call. The source made the active and inactive calls. Calls follow the shape of the dose curve; as a rule, active = well fitted activation curve with a large enough effect; inconclusive = small, poorly fitted or top-dose-only effect; inactive = no such curve, though single readings can be large or run the other way.
Target: Cellular tumor antigen p53 (Homo sapiens) (UniProt P04637)
Test: Primary qHTS for small molecule compounds that upregulate eGFP-tagged delta133p53alpha (in N-terminal) cells. (AID 2060322); also: nearly all actives have a fitted effect of over 75% in size;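 as to activation: cells pre-induced with doxycycline then dosed without doxycycline; series mostly up to about 56 µM; 0% = DMSO vehicle and 100% = reference activator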
Conditions: NCI-H358 eGFP-delta133p53alpha fluorescence, 24 h; activation: active compounds read high
In short: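 NCI-H358 cells pre-induced 24 h with 10 ng/ml doxycycline for eGFP-delta133p53alpha, plated dox-free and exposed 24 h at 37C to titrated compounds. Fixed, Hoechst-stained; gated GFP peak intensity by laser scanning cytometry, normalized to DMSO (0%) and 57.5 uM 5-azacytidine (100%).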
Potency is read from the fitted curve at half-maximal effect.

Chain of Cellular tumor antigen p53 (Homo sapiens) (P04637 whole entry, looked up): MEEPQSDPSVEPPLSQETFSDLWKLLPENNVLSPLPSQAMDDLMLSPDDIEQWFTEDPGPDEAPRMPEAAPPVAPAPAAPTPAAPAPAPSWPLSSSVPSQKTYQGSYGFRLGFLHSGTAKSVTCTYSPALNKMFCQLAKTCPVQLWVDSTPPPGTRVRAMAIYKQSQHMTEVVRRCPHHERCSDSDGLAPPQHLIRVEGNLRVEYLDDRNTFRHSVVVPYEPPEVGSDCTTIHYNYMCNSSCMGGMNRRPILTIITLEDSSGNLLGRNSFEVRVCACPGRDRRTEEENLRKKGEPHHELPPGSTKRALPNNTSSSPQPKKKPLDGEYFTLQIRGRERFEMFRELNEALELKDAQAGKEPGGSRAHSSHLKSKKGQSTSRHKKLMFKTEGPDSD

SMILES	activation [%]	Potency
CN(C)CCOc1ccc(-c2nc(-c3ccc4c(c3)CCC4=NO)c(-c3ccncc3)[nH]2)cc1	-18.7	
Cc1nc(C2CCCCC2)c(-c2ccc(S(N)(=O)=O)c(F)c2)o1	19.2	
O=C1OC2(c3ccccc31)c1cc(I)c(O)c(I)c1Oc1c2cc(I)c(O)c1I	-36.8	
COc1ccnc2[nH]cc(C(=O)C(=O)N3CCN(C(=O)c4ccccc4)C[C@@H]3C)c12	3.59	
Cc1cc(-n2nc3ccc(Cl)cc3n2)c(O)c(C(C)(C)C)c1	19.8	
NC(=O)NC1N=C([O][Al])NC1=O (centres undefined)	8.47	
O=C(CCCCC(=O)Nc1c(I)cc(I)c(C(=O)O)c1I)Nc1c(I)cc(I)c(C(=O)O)c1I	2.82	
N[C@H](C(=O)O)c1ccc(O)cc1	-13.4	
Cc1cnn(C)c1C(=O)Nc1cc(Nc2ccc3c(C=Cc4ccccn4)n[nH]c3c2)ccc1F	18.7	
O=C1NC(=O)C(=Cc2cccc(C(F)(F)F)c2)S1	2.49	
C[C@]12CCC(=O)C=C1CC[C@@H]1[C@@H]2[C@@H](O)C[C@@]2(C)[C@H]1CC[C@]2(O)C(=O)COC(=O)CCC(=O)O	1.69	
CCCCCCCCCCC(CO)CCCCCCCC (centres undefined)	16.4	
CO[C@@H]1C(N(C)C(=O)c2ccccc2)C[C@H]2O[C@]1(C)n1c3ccccc3c3c4c(c5c6ccccc6n2c5c31)C(=O)NC4=O (some centres undefined)		9.68 µM (active)
CNCCc1ccccn1	5.02	
COc1cc(CNC(=O)CCCCC=CC(C)C)ccc1O	-14.9	
C[C@H]1C[C@H]2[C@@H]3CCC4=CC(=O)C=C[C@]4(C)[C@@]3(Cl)[C@@H](O)C[C@]2(C)[C@@]1(O)C(=O)CO	-4.18	
C=CC(=O)Nc1cc(NC(=O)c2ccc(C)c(NC(=O)c3ccno3)c2)cc(C(F)(F)F)c1	4.58	
[O-][n+]1cccc(CO)c1	20.1	
CC(C)(C)c1cc(C=O)cc(C(C)(C)C)c1O	-16.4	
Oc1c(Cl)cc(Cl)c(Cl)c1Cc1c(O)c(Cl)cc(Cl)c1Cl	19.8	
O=C(NCCc1c[nH]c2ccccc12)c1cccnc1	10.9	
CCOc1ccccc1O[C@H](c1ccccc1)[C@H]1CNCCO1	-13	

SMILES	activation [%]	Potency
CC(=O)c1ccc2c(c1)N(CCCN1CCC(CCO)CC1)c1ccccc1S2	0	
CC(=O)OC[C@H]1O[C@@H](OC(C)=O)[C@H](OC(C)=O)[C@@H]1OC(C)=O	28.8	
OCc1c[nH]c2ccccc12		31.7 µM (active)
C[C@]12C=CC(=O)C=C1CC[C@@H]1C2=CC[C@]2(C)[C@@H](C(=O)CN3CCN(c4cc(N5CCCC5)nc(N5CCCC5)n4)CC3)CC[C@@H]12	-22.1	
CCCCCCCCCCCCCCCC(=O)O	-13.4	
COc1ccc(OC)c(C(O)CNC(=O)CN)c1 (centres undefined)	8.47	
CCNC(=O)CCCC=CC[C@@H]1[C@H](C=CC(O)CCc2ccccc2)[C@@H](O)C[C@@H]1O (some centres undefined)	-2.33	
COC(=O)C=CC(=O)OC	-16.5	
N#C/C(=C1/SC[C@@H](c2ccc(Cl)cc2Cl)S1)n1ccnc1	-25.9	
CC(C)(O)Cn1c(NC(=O)c2ccc(-c3cn[nH]c3)s2)nc2cc(CN3CCOCC3)ccc21		3.85 µM (active)
CC(=O)O[C@]1(C(C)=O)CC[C@H]2[C@@H]3C=C(C)C4=CC(=O)CC[C@]4(C)[C@@H]3CC[C@@]21C	-16.9	
Cc1ccccc1N=Nc1ccc(N=Nc2c(O)ccc3ccccc23)c(C)c1	-17.5	
CC[N+](C)(CC)CCOC(=O)C(O)(c1ccccc1)C1CCCCC1 (centres undefined)	-16.7	
Cc1ccc2ccc(Cl)cc2n1	-5.08	
Cc1cccc(C)c1NC(=O)CN1CCCC1	10	
O=c1[nH]cnc2nc[nH]c12	-9.6	
O=C1OC(CN2CCOCC2)CN1/N=C/c1ccc([N+](=O)[O-])o1 (centres undefined)	5.02	
O=c1c(-c2ccccc2)c1-c1ccccc1		30.9 µM (active)
COc1cc2c(cc1O)CCC1C2CC[C@@]2(C)C1CC[C@@H]2O (some centres undefined)	27.6	
CN=C(NC#N)Nc1ccc(C2=NNC(=O)CC2C)cc1 (centres undefined)	6.69	
O=C(c1ccc(F)cc1)C1CCN(CCn2c(=S)[nH]c3ccccc3c2=O)CC1	-8.47	
CC(=O)N(CC(O)CO)c1c(I)c(C(=O)NCC(O)CO)c(I)c(C(=O)NCC(O)CO)c1I (centres undefined)	-16.7	
